Source: PubChem BioAssay AID1159580 (chemical genetic matrix, 2015)
The campaign covered roughly 5,500 compounds. About 2,000 (36%) were called active. Another 18% or so got no clear call; they are omitted. Cut-off read from the data, not from the text of the source: active = normalized growth mostly below about 0.91 (no sharp cut-off); inconclusive = no clear call, values can overlap the other calls; inactive = mostly above about 0.92. The list shows a part of the results.

Assay: chemical genetic growth profiling, strain panel (AID 1159580);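 note: tested at 20 µM; growth read once vehicle control cultures reached saturation at 30 °C; 1 = growth at the plate median or of vehicle wells; lower values mean less growth of the strain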
Settings: S. cerevisiae deletion strains, growth OD
[1] = locus YDL101C, strain DUN1, hits give low values
[2] = locus YHR030C, strain SLT2, hits give low values

Measured: normalized growth

CC(C)(C)C(=O)N1CCN(c2ncccc2C(F)(F)F)CC1
inactive: locus YAL013W, strain DEP1, hits give low values 0.988 | locus YBR229C, strain ROT2, hits give low values 0.983 | locus YCL061C, strain MRC1, hits give low values 0.998 | [1] 0.977 | locus YDL134C, strain PPH21, hits give low values 0.967 | locus YDR150W, strain NUM1, hits give low values 0.983 | locus YEL061C, strain CIN8, hits give low values 0.96 | locus YGR078C, strain PAC10, hits give low values 0.979 | [2] 0.853 | locus YHR087W, strain rtc3, hits give low values 0.973 | locus YJR043C, strain POL32, hits give low values 0.997 | locus YJR075W, strain HOC1, hits give low values 0.983 | locus YLR039C, strain RIC1, hits give low values 0.914 | locus YLR058C, strain SHM2 (second series), hits give low values 0.989 | locus YLR085C, strain ARP6, hits give low values 0.941 | locus YLR262C, strain YPT6, hits give low values 0.865 | locus YML094W, strain GIM5, hits give low values 0.939 | locus YMR219W, strain ESC1, hits give low values 0.99 | locus YMR263W, strain SAP30, hits give low values 1.02 | locus YNL153C, strain GIM3, hits give low values 0.992 | locus YNL298W, strain CLA4 (second series), hits give low values 0.966 | locus YNL322C, strain KRE1, hits give low values 0.974 | locus YNR030W, strain Alg12, hits give low values 0.963 | locus YOL006C, strain TOP1, hits give low values 0.871 | locus YPL055C, strain LGE1, hits give low values 0.959 | locus YPL241C, strain CIN2, hits give low values 0.999 | locus YPR135W, strain CTF4, hits give low values 0.787

N/C(CSc1ccc(Cl)cc1)=N/OC(=O)c1ccc(C(F)(F)F)cc1
inactive: locus YDL214C, strain PRR2, hits give low values 0.798 | locus YDR052C, strain DBF4, hits give low values 0.912 | locus YDR477W, strain SNF1, hits give low values 0.798 | locus YER123W, strain YCK3, hits give low values 0.774 | locus YER133W, strain GLC7, hits give low values 0.853 | locus YFR003C, strain YPI1, hits give low values 0.908 | locus YGR040W, strain KSS1, hits give low values 0.816 | locus YGR052W, strain FMP48, hits give low values 0.838 | locus YGR092W, strain DBF2, hits give low values 0.805 | locus YHR079C, strain IRE1, hits give low values 0.739 | locus YHR082C, strain KSP1, hits give low values 0.788 | locus YHR205W, strain SCH9, hits give low values 0.604 | locus YJL095W, strain BCK1, hits give low values 0.7 | locus YJL128C, strain PBS2, hits give low values 0.889 | locus YJL157C, strain FAR1, hits give low values 0.826 | locus YJR066W, strain TOR1 (second series), hits give low values 0.687 | locus YJR066W, strain TOR1, hits give low values 0.651 | locus YKL048C, strain ELM1, hits give low values 0.953 | locus YKL067W, strain YNK1, hits give low values 0.826 | locus YKL101W, strain HSL1, hits give low values 0.863 | locus YKL203C, strain TOR2, hits give low values 0.859 | locus YLR133W, strain CKI1, hits give low values 0.822 | locus YLR403W, strain SFP1, hits give low values 0.761 | locus YML070W, strain DAK1, hits give low values 0.852 | locus YMR205C, strain PFK2 (second series), hits give low values 0.836 | locus YNL020C, strain ARK1, hits give low values 0.836 | locus YNL161W, strain CBK1, hits give low values 0.9 | locus YNL183C, strain NPR1, hits give low values 0.82 | locus YNL307C, strain MCK1 (second series), hits give low values 0.786 | locus YOL136C, strain PFK27, hits give low values 0.852 | locus YOR061W, strain CKA2, hits give low values 0.803 | locus YOR119C, strain RIO1, hits give low values 0.845 | locus YOR231W, strain MKK1, hits give low values 0.791 | locus YPL031C, strain PHO85, hits give low values 0.807 | locus YPL153C, strain RAD53, hits give low values 0.811 | locus YPL204W, strain HRR25, hits give low values 0.786
active: locus YAR019C, strain CDC15, hits give low values 0.853 | locus YBL105C, strain PKC1, hits give low values 0.895 | locus YBR135W, strain CKS1, hits give low values 0.89 | locus YBR136W, strain MEC1, hits give low values 0.889 | locus YBR160W, strain CDC28, hits give low values 0.874 | locus YDL017W, strain CDC7, hits give low values 0.893 | locus YDL028C, strain MPS1, hits give low values 0.847 | [1] 0.867 | locus YDL108W, strain KIN28, hits give low values 0.881 | locus YDL132W, strain cdc53, hits give low values 0.886 | locus YDR054C, strain cdc34, hits give low values 0.87 | locus YDR226W, strain ADK1, hits give low values 0.867 | locus YFL009W, strain cdc4, hits give low values 0.841 | locus YFL029C, strain CAK1, hits give low values 0.853 | locus YFR019W, strain FAB1, hits give low values 0.766 | locus YFR028C, strain CDC14, hits give low values 0.86 | [2] 0.422 | locus YIL147C, strain SLN1, hits give low values 0.876 | locus YJR016C, strain ILV3, hits give low values 0.889 | locus YKL193C, strain SDS22, hits give low values 0.885 | locus YLR113W, strain HOG1, hits give low values 0.619 | locus YMR001C, strain CDC5, hits give low values 0.866 | locus YMR277W, strain FCP1, hits give low values 0.855 | locus YNL006W, strain LST8, hits give low values 0.892 | locus YNL207W, strain RIO2, hits give low values 0.874 | locus YNL222W, strain SSU72, hits give low values 0.872 | locus YOL078W, strain AVO1, hits give low values 0.877 | locus YOR329C, strain SCD5, hits give low values 0.9 | locus YPL209C, strain IPL1, hits give low values 0.892 | locus YPL256C, strain CLN2, hits give low values 0.647 | locus YPR025C, strain CCL1, hits give low values 0.886 | locus YPR106W, strain ISR1, hits give low values 0.875 | locus YPR111W, strain DBF20, hits give low values 0.855 | strain NNK1, hits give low values 0.862 | strain TSCII, hits give low values 0.85
